# From PubChem BioAssay
# The list is not random: actives were taken first. Their share in the collection is about 19%.
# KB-V1 cytotox – kills drug-selected multidrug resistant KB-V1 cells; Potency, µM (series often up to 46.1 µM), usual class: cytotoxic; KB-V1 MDR cells viability, CellTiter-Glo, 72 h; AID 1347076; 400,000 compounds, 3.4% hits; note: nearly all actives have a fitted effect of over 60% in size
#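 KB-V1, DMEM (no phenol red) + 10% FBS; cpd pin-transferred, titration series; 72 h, 37 degrees C; CellTiter-Glo, luminescence. Data normalized, curve-fit.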
# HT1080NT lethal – kills 2HG-producing HT-1080-NT fibrosarcoma cells; AID 686970; Potency, µM (titrated, usually from 46.1 µM), inactives show at the top dose activity, negative = less viability, actives largely listed as cytotoxic; 360,000 compounds, 1.6% hits; HT-1080-NT fibrosarcoma viability, CellTiter-Glo ATP luminescence, 48 h;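 note: NT is the 2HG producing partner of a matched IDH1 knockdown line; 0% = DMSO-treated cells and -100% = media-only wells without cells; nearly all actives have a fitted effect of over 55% in size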
#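 Viability by CellTiter-Glo luminescence after 48 h compound exposure at 37C of HT-1080-NT cells (750/well, RPMI, 5% FBS). % activity scaled between DMSO wells and medium-only wells, then curve-fitted and categorized by curve class.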
# KB-3-1 cytotox – KB-3-1 parental cell cytotoxicity | KB-3-1 viability, CellTiter-Glo ATP luminescence, 72 h | Potency, µM (top dose mostly 46.1 µM), most hits filed as cytotoxic | 400,000 compounds, 1.4% hits | AID 1347075; note: nearly all actives have a fitted effect of over 60% in size
#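 72 h, 37 °C compound treatment of KB-3-1 parental cells; CellTiter-Glo added, 10 min, luminescence read. Data corrected against DMSO-only plates and normalized before curve fitting.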
# TDP1 cell CPT – DT40-hTDP1 cell growth loss with CPT. chicken DT40 Tdp1-/-;hTDP1 cells + 20 nM CPT, ATP luminescence, 48 h. Potency, µM (titrated, usually from 46.2 µM), for inactives: at the highest dose activity change, negative = growth inhibition, most hits filed as inhibitors. 420,000 compounds, 12% hits. AID 686979; note: nearly all actives have a fitted effect of over 55% in size
#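 Chicken DT40 Tdp1-/- cells complemented with human TDP1, 400 cells/well, exposed to compounds plus 20 nM camptothecin for at least 48 h at 37 C; viability read as ATP content by CellTiter-Glo luminescence.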
# HT1080 IDH1KD tx – HT-1080 IDH1 knockdown cell toxicity (counter line); HT-1080 IDH1 knockdown viability, ATP luminescence, 48 h; Potency, µM (series often up to 46.1 µM), for inactives: at the highest dose activity, negative = toxicity, most hits filed as cytotoxic; 360,000 compounds, 2% hits; AID 686971;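 note: 0% = DMSO wells and -100% = cell-free medium wells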
#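 % activity derives from luminescence (CellTiter-Glo), normalised to DMSO and no-cell wells. HT-1080-IDH1KD cells, 750/well, had 48 h compound exposure at 37 °C.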
# DT40 TDP1 no CPT – qHTS for Inhibitors of human tyrosyl-DNA phosphodiesterase 1 (TDP1): qHTS in cells in absence of CPT | DT40 Tdp1-/- hTDP1 cells, no CPT, ATP luminescence, 48 h | Potency, µM (series often up to 46.2 µM), without a hit: at the top dose activity change, negative = growth inhibition, most hits filed as inhibitors | 420,000 compounds, 15% hits | AID 686978, 2013; note: nearly all actives have a fitted effect of over 55% in size
#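 A cellular qHTS used chicken DT40 cells lacking endogenous Tdp1 but carrying stably transfected human TDP1. Compounds were applied without camptothecin, and cell growth kinetics were judged by ATP-dependent luminescence after ≥48 hr.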
# An asterisk follows results filed as active; i = inactive; ? = inconclusive; / = not tested or not shown. Calls come from the whole dose curve; as a rule, active = well fitted curve in the direction sought with a large enough effect; inconclusive = small, poorly fitted or top-dose-only effect, or another doubt; inactive = no such curve, though single readings can be large; an effect the other way counts as inactive or inconclusive. Unless noted, % is set by controls: 0 for no effect and ±100 for the full control effect; potency is the fitted concentration of half-maximal effect.
SMILES,KB-V1 cytotox,HT1080NT lethal,KB-3-1 cytotox,TDP1 cell CPT,HT1080 IDH1KD tx,DT40 TDP1 no CPT
COc1cc2ccccc2cc1C(=O)N/N=C/c1ccc2c(c1)OCO2,?,?,?,4.61µM*,?,2.59µM*
CCc1ccc(CNC(=O)c2cc3cc(S(=O)(=O)N4CCCCC4)ccc3n2C)cc1,/,/,/,?,/,13µM*
CC(C)(C)n1nnnc1C(c1ccccc1)N1CCN(c2ncc(C(F)(F)F)cc2Cl)CC1 (stereo not given),?,-22.0%,?,?,?,?
COc1cc(-c2cc(C(=O)Nc3cc(S(=O)(=O)N4CCOCC4)ccc3C)c3ccccc3n2)cc(OC)c1OC,?,-4.4%,i,16.4µM*,-2.1%,11.6µM*
Cc1nc2c(c(C)nn2-c2ccccc2)c(C)c1CCC(=O)Nc1ccc(F)cc1,i,/,i,?,/,18.4µM*
N=C(N)SCc1ccccn1,i,5.4%,i,?,9.1%,-28.6%
Cc1ccc(N2C(=O)/C(=C\c3ccc(C(C)C)cc3)N=C2SC2CCOC2=O)cc1 (stereo not given),?,-12.4%,i,?,-20.5%,?
CCCCC[C@@H](C)N1C[C@H](COCc2ccccc2)Oc2cc(N3CCC[C@H]3CO)ccc2S1(=O)=O,i,0.7%,i,9.2µM*,-0.1%,16.4µM*
CCc1ccc(Nc2nnc(SCC(=O)N(C)CC(=O)Nc3ccccc3CC)s2)cc1,?,16.3%,i,18.4µM*,8.8%,14.6µM*
CCOC(=O)/C=c1/s/c(=C/c2ccc3cc(OC)ccc3c2)c(=O)n1CC(=O)NCC1CCCO1 (stereo not given),i,4.8%,?,16.4µM*,13.5%,10.3µM*
Cc1ccc2nc(-c3ccc(C#N)cc3)c(Cc3ccccc3)n2c1,?,1.9%,i,?,0.8%,?
CCC1(C2CCN(Cc3cc4ccccc4o3)CC2)NC(=O)N(CC2COc3ccccc3O2)C1=O (stereo not given),/,/,/,?,/,20.6µM*
C[C@]12C=CC(=O)C=C1CCC1C2CC[C@@]2(C)C1CCC21OCCO1 (stereo not given in full),i,-16.9%,i,?,-9.5%,?
COc1ccc(CNC(=O)CSc2ncc3c(n2)-c2cc(Cl)ccc2N(Cc2ccccc2)S3(=O)=O)cc1OC,i,/,i,14.6µM*,/,11.6µM*
CCCOc1ccc(CN2C(=O)C(=O)c3cccc(C)c32)cc1,/,/,/,1.3µM*,/,1.84µM*
Nn1c(SC/C=C/c2ccccc2)nnc1-c1ccco1,?,2.1%,i,-7.6%,12.4%,-28.0%
Cc1cc(C(=O)N2CCN(c3ccccc3)CC2)c(C)o1,?,3.8%,i,0.2%,?,-5.8%
Cc1cc(-c2n[nH]c(=S)n2/N=C/c2cc([N+](=O)[O-])ccc2Cl)n[nH]1,?,-18.6%,?,5.17µM*,-18.7%,18.4µM*
CC(C)(C)CC(=O)Nc1cc(S(=O)(=O)N2CCCCCC2)ccc1Cl,18.4µM*,0.3%,i,?,-13.4%,?
Cc1ccc(S(=O)(=O)N2CCOCC2)cc1NC(=O)CN(C)C1CCS(=O)(=O)C1 (stereo not given),i,0.0%,i,6.0%,9.2%,1.7%
CCN(C(=S)Nc1cc(S(=O)(=O)N2CCOCC2)ccc1Cl)c1cccc2ccccc12,?,-5.0%,i,18.4µM*,-5.6%,?
CCOC(=O)C1CCCN(c2c(N3CCN(c4ccccn4)CC3)c(=O)c2=O)C1 (stereo not given),i,-0.6%,i,-10.2%,-1.2%,-13.3%
